ST2 inh: blocks human ST2 binding to IL-33; AlphaLISA ST2-Fc/biotin-IL-33 interaction, 1 h; inhibition, % for hits at 17 µM; actives 2.3% (n = 78,000); Q01638; in the data active = inhibition above about 30%
Target sequence (Q01638 whole entry, looked up): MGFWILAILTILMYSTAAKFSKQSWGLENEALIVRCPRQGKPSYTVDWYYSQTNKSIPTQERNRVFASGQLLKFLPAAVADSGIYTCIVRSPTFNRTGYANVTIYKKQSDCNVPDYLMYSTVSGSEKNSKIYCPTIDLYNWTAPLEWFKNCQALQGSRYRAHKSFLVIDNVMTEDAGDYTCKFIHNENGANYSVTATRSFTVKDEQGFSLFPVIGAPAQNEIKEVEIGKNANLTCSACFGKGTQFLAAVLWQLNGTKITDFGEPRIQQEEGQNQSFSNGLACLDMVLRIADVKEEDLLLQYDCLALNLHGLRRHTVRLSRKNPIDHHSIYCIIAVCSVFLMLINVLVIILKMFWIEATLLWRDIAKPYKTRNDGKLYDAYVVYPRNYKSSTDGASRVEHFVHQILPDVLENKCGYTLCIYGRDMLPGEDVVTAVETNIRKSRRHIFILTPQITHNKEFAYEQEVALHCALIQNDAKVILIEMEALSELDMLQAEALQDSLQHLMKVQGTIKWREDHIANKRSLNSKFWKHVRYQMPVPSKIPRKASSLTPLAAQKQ
Starred values were filed as active, the others as inactive; i = inactive. This excerpt belongs to a sample that is enriched for hits.

SMILES	ST2 inh
CCN(CC)C(c1ccc(F)cc1)c1c(O)[nH]c(=O)[nH]c1=O (stereo not drawn)	i
O=c1c2cnn(-c3ccccc3)c2ncn1Cc1ccc(Cl)cc1	i
O=[N+]([O-])c1cccc(-c2noc([C@@H]3C[C@@H](O)CN3Cc3ccc(CO)o3)n2)c1	58%*
O=C(Nc1ccccc1)C12CC3CC(CC(C3)C1)C2	i
CSCCC(=O)NC1CCCN(CC2CCCCC2)C1 (stereo not drawn)	i
OCC1CCCN1Cc1cccc(Cl)c1 (stereo not drawn)	i
COc1ccc(OC)c(C2C(C(N)=O)=C(C)Nc3ncnn32)c1 (stereo not drawn)	i
C=CCC1c2cccc(C(=O)O)c2C(=O)N1c1cccc(OC)c1 (stereo not drawn)	i
CC1=C[C@@H](CNC(=O)CC(C)(C)C)[C@H](C(C)C)C[C@H]1CC(=O)N1CCN(C)CC1	i
COc1ccc(S(=O)(=O)N2CCN(c3nc(C)cc(Nc4ccccc4)n3)CC2)cc1C	34%*
Cc1c(Cl)cccc1N1C(=O)C2CC=CCC2C1=O (stereo not drawn)	i
Oc1cccc2ccc(/C=C/c3cc4c(cc3Br)OCO4)nc12	32%*
Cc1cc(OCC(O)CNC(C)(C)C)ccc1C(C)C (stereo not drawn)	i
CN(C)CCN(C)Cc1ccccc1O	i
O=C(N[C@H]1CCN2C(=O)N(c3ccc(OC(F)(F)F)cc3)C(=O)[C@@H]2C1)c1ccncc1	i
O=C(CSc1nc2c(c(=O)n1-c1ccc(Cl)cc1)SCC2)N1CCCc2ccccc21	i
CC(C)(C)c1ccc(C(=O)Nc2ccc(S(=O)(=O)N3CCCC3)cc2)cc1	i
CCOc1ccc2oc(C)c(C(=O)NC(C)c3n[nH]c(C)n3)c2c1 (stereo not drawn)	i
O=[N+]([O-])c1cc(Br)cc(C=Nc2ccc(Br)cc2)c1O	i
CC1=NN(c2ccc(Br)cc2)C(=O)/C1=C/c1cccs1	39%*
O=c1oc(-c2ccccc2)nc2c1C1(CCCC1)Cc1ccccc1-2	48%*
O=C(O)c1cccc(Nc2nc(-c3cccs3)cs2)c1	i
O=C(CSc1nc2c(c(=O)n1-c1ccc(Cl)cc1)SCC2)N1CCc2ccccc21	i
Cc1cc(NC(=O)c2ccc3c(c2)OCO3)nc2c1c(=O)oc1ccccc12	i
CN1CCc2cc(Cl)c(O)cc2[C@@H](c2ccccc2)C1	i
SMILES	ST2 inh
CCCCOC(=O)C1=C(C)Nc2ncnn2C1c1ccc(F)cc1 (stereo not drawn)	i
CC(O)(C(=O)O)c1ccccc1 (stereo not drawn)	i
c1cc2c(-c3ccc(NC4CCCC4)nn3)cc(NC3CCNCC3)nc2[nH]1	40%*
CCCCN(C)CCCNC(=O)CN1C(=O)/C(=C\c2cccc(Cl)c2)Sc2ccccc21	43%*
CNCc1cc(-c2ccc(F)cc2Cl)ccc1OC	i
COc1ccccc1CNc1ccc2c(c1)ncn2C(C)(C)C	i
CCN(CCc1ccccc1)CCN(C)C	i
Cc1ccc(N=Cc2ccc(Br)c([N+](=O)[O-])c2)c(O)c1	i
CCOc1c(N2CCN(c3cccc(Cl)c3)CC2)c(=O)c1=O	i
C=CCSc1nc(O)c(C(C)CC)c(=O)[nH]1 (stereo not drawn)	i
CC(=O)N1N=C(c2ccc(C)cc2)OC12CCCC2	i
O=C(C1CCC(=O)N1C1CCCC1)N1CCOCC1 (stereo not drawn)	i
Cc1ccc(C2(O)CCN(c3nc4ccccc4s3)CC2)nc1	i
O=C(Nc1cnns1)c1cccc(CN2[C@@H]3CC[C@H]2CC(O)C3)c1 (stereo partly drawn)	i
CC(C)(CO)CNC(=O)C1CC(=O)N(C2CC2)C1 (stereo not drawn)	i
O=[N+]([O-])c1ccc(N2CCN(CCc3ccccc3)CC2)cc1	i
CCOc1cc(-c2c(C#N)c(N)n3c(nc4ccccc43)c2C#N)ccc1OC	37%*
CC(C)c1nccc(CN2CCCC3(C2)C(=O)N(C)c2ccccc23)n1 (stereo not drawn)	i
NC1=NC(=O)/C(=C\c2cc3ccccc3nc2N2CCCCC2)S1	i
CCOc1nc2c(c(=O)n(C)c(=O)n2C)n1Cc1ccccc1Cl	30%*
Clc1ccc(Cl)c(SCCc2ccncc2)c1	i
CCc1cc2c(=O)c(-c3nc4ccccc4s3)coc2cc1OC	i
Cc1cccc(C(C(=O)NCCSc2n[nH]c(C)n2)N(C)C)c1 (stereo not drawn)	i

Compound activity from PubChem BioAssay.
